Test [1] has as its system TRPC4 beta (transient receptor potential cation channel C4), mouse. Kind of test: activators of mouse TRPC4 channel, confirmation, cell-based, Fluo4 calcium, HEK293 TRPC4beta/mu-opioid, duplicates, 10 µM (AID 2426;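 active = fluorescence ratio normalized to control raised more than 50% in primary screen plus both repeat runs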). Conditions: Fluo4 calcium fluorescence, at 10 µM; active compounds read high.
The test system of test [2] is transient receptor potential cation channel C4 beta (TRPC4), mouse. Kind of test: activators of mouse TRPC4 channel, confirmation, cell-based, second round, Fluo4, HEK293 TRPC4beta/mu-opioid, 1 µM (AID 2461;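 active = primary screen active and over 50% activation in each of two duplicate runs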). The following applies: Fluo4 calcium fluorescence, at 1 µM; active compounds read high.
Test [3] concerns TRPC4 (transient receptor potential cation channel C4 beta), mouse. Kind of test: positive allosteric modulators of mouse TRPC4, confirmation, cell-based, second round, Fluo-4, HEK293 TRPC4beta/mu-opioid, 1 µM (AID 2554;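 active = primary screen hit whose fluorescence ratio, in both repeats, exceeds the weak agonist control mean by 3 SD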). Conditions: DAMGO EC20, Fluo-4 calcium flux, at 1 µM; active compounds read high.
The test system of test [4] is TRPC4 beta (transient receptor potential cation channel C4), mouse. The test can be described thus: positive allosteric modulators of mouse TRPC4, confirmation, cell-based, Fluo-4, HEK293 TRPC4beta/mu-opioid (AID 2555;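 active = primary screen hit whose calcium fluorescence ratio, in both repeats, exceeds the weak agonist control mean by 3 SD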). The following applies: DAMGO EC20, Fluo-4 calcium flux, at 10 µM; active compounds read high.
In test [5] the target is Short transient receptor potential channel 4 (Mus musculus) (UniProt Q9QUQ5). Kind of test: inhibitors of mouse TRPC4 channel, confirmation, cell-based, Fluo4, HEK293 TRPC4beta/mu-opioid (AID 2636). The following applies: DAMGO, Fluo4 calcium flux, at 10 µM; active compounds read high. (In general: Calcium assays in cells follow changes in intracellular calcium, usually with a dye or a luminescent sensor.)

Test [6] has the same target. Kind of test: inhibitors of mouse TRPC4 channel, confirmation, cell-based, second round, Fluo4, HEK293 TRPC4beta/mu-opioid, 1 µM (AID 2637;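 active = calcium signal ratio cut to more than 3 SD under the fully stimulated control mean yet still positive, in both repeats and the primary screen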). The following applies: Fluo4 calcium flux, DAMGO, at 1 µM; active compounds read high.
Test [7] shares this target. The test can be described thus: mouse TRPC4 channel activators, dose response, cell-based, HEK293 TRPC4/mu-opioid, Fluo-4 calcium (AID 434937;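 active = primary screen activator hit with a dose response curve and TRPC4 channel activation at any tested dose; inactive = no activation, no dose response, or not a primary hit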).
For test [8] the target is unchanged. The test can be described thus: TRPC4 positive allosteric modulators, dose response, cell-based, HEK293 TRPC4/mu-opioid, Fluo-4 calcium, EC20 DAMGO (AID 434941;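 active = earlier screen potentiator hit that boosts the TRPC4 ion channel at some dose, with a dose response; inactive = no potentiation, no dose response, or not a prior hit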;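 also: calcium entry triggered by an EC20 dose of DAMGO at the co-expressed mu-opioid receptor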).
Test [9] shares this target. Kind of test: mouse TRPC4 channel inhibitors, dose response, cell-based, HEK293 TRPC4/mu-opioid, Fluo-4 calcium (AID 434942;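 active = primary screen inhibitor hit that blocks the TRPC4 channel at some tested dose, yielding a dose curve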).
Test [10] deals with Short transient receptor potential channel 6 (Mus musculus) (UniProt Q61143). The test can be described thus: inhibition of mouse TRPC6 channel, confirmation, selectivity assay for TRPC4 inhibitor project, cell-based, HEK293, membrane potential dye, duplicate (AID 434948;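 active = active in primary screen and both duplicates, each dropping signal beyond three positive-control SD with fluorescence still positive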). Conditions: HEK293 TRPC6, membrane potential dye fluorescence, at 10 µM, stimulated with maximal-effect acetylcholine; active compounds read high.

Test [11] shares this target. The test can be described thus: activation of mouse TRPC6 channel, confirmation, selectivity assay for TRPC4 activator project, cell-based, HEK293, membrane potential dye, duplicate (AID 434950;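 active = membrane potential signal rise above negative control mean plus 3 SD in both duplicates, also active in the earlier TRPC4 screen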;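 as to activation: 0% = buffer only wells and 100% = acetylcholine maximal-effect wells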). The following applies: HEK293 TRPC6, membrane potential fluorescence, at 10 µM; active compounds read high.
The target is the same in test [12]. The test can be described thus: TRPC6 potentiation by TRPC4 potentiator hits, confirmation, selectivity assay for TRPC4 potentiator project, HEK293 cells, membrane potential dye, duplicate (AID 434952;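 active = compound raising the membrane signal above positive-control mean plus 3 SD in both repeats, and a primary screen hit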). Conditions: HEK293 TRPC6, membrane potential dye fluorescence, at 10 µM, maximal acetylcholine added after compound; active compounds read high.
The target of test [13] is Short transient receptor potential channel 4 (Mus musculus) (UniProt Q9QUQ5). The test can be described thus: calcium flux activators in TRPC4/5HT1a cells, counter-screen for TRPC4 activator project, cell-based, second counter screen, HEK293 TRPC4/5HT1a, Fluo-4 (AID 434977;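 active = calcium signal rise above buffer-control mean plus 5 SD in both duplicates, and also a hit in the primary screen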). The following applies: Fluo-4 calcium flux, at 10 µM; active compounds read high.
Test [14] is described as follows: calcium flux inhibitors in TRPC4/5HT1a cells, confirmation, counter-screen for TRPC4 inhibitor project, cell-based, second counter screen, HEK293 TRPC4/5HT1a, Fluo-4 (AID 434978;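 active = primary screen active whose calcium signal fell more than 3 SD beyond the full-serotonin control mean in both duplicate plates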;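 also: serotonin given first at submaximal then at maximal dose after compound preincubation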). Conditions: Fluo-4 calcium flux, at 10 µM, serotonin added to trigger calcium flux; active compounds read high.
Test [15] concerns TRPC4 (mouse), co-expressed with 5HT1a in HEK293. Kind of test: calcium flux potentiators in TRPC4/5HT1a cells, confirmation, counter-screen for TRPC4 potentiator project, cell-based, second counter screen, HEK293 TRPC4/5HT1a, Fluo-4 (AID 434979;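 active = signal rise over 3 SD above mean of control wells given weak agonist, in both repeats and first screen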). Conditions: Fluo-4 calcium flux, at 10 µM, serotonin added at its EC20 dose; active compounds read high.
The nature of test [16]: calcium flux activation in mu-opioid HEK293 cells, confirmation, counter-screen for TRPC4 activator project, cell-based, HEK293 mu-opioid receptor line (AID 449723;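 active = hit in primary screen, with calcium signal over 5 SD above buffer well mean in both duplicates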;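 also: counter screen cells carry the mu-opioid receptor alone and lack TRPC4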). The following applies: Fluo-4 calcium fluorescence, at 10 µM; active compounds read high.
A short description of test [17]: calcium flux enhancement in mu-opioid HEK293 cells, confirmation, counter-screen for TRPC4 allosteric potentiator project, cell-based, HEK293 mu-opioid receptor line (AID 449724;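 active = calcium signal rise more than 3 SD above the low-dose agonist control mean, in both duplicate plates and the primary screen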;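 also: HEK293 cells carrying mu-opioid receptor only with no TRPC4 channel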). The following applies: Fluo-4 calcium flux, at 10 µM, compound added before EC20 DAMGO stimulus; active compounds read high.

For some of these results: Measured potencies and affinities stand elsewhere. Activity calls are given as the source filed them.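 The calls were made as follows, unless noted: active = calcium signal cut by more than 3 SD below the full-agonist control yet still positive, in both repeats and the earlier primary screen; inactive = the rest.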

Sequence of Short transient receptor potential channel 4 (Mus musculus) (Q9QUQ5 whole entry, looked up): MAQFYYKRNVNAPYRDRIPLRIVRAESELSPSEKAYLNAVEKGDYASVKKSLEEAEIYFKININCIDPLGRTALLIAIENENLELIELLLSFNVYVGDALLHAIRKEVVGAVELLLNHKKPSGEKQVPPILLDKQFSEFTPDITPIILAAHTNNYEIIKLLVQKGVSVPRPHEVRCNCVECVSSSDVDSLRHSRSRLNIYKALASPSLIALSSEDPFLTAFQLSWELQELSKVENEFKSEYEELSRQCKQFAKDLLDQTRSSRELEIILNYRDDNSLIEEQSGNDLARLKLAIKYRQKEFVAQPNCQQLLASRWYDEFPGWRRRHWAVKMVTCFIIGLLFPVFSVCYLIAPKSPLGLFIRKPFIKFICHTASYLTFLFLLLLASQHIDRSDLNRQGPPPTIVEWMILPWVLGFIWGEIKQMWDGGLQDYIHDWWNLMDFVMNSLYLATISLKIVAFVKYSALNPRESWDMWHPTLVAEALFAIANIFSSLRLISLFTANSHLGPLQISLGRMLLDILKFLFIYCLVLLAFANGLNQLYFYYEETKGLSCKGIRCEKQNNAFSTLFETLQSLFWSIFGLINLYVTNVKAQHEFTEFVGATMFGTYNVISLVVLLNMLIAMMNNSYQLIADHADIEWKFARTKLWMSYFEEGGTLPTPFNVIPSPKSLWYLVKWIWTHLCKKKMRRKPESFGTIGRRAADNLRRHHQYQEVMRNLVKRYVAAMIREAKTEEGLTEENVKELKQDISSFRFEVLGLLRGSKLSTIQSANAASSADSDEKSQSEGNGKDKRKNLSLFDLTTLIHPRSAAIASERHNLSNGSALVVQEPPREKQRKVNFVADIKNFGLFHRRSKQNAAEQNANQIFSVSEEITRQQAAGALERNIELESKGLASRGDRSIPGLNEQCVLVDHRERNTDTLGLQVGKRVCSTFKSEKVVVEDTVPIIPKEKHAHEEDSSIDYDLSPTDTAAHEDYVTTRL
Sequence of Short transient receptor potential channel 6 (Mus musculus) (Q61143 whole entry, looked up): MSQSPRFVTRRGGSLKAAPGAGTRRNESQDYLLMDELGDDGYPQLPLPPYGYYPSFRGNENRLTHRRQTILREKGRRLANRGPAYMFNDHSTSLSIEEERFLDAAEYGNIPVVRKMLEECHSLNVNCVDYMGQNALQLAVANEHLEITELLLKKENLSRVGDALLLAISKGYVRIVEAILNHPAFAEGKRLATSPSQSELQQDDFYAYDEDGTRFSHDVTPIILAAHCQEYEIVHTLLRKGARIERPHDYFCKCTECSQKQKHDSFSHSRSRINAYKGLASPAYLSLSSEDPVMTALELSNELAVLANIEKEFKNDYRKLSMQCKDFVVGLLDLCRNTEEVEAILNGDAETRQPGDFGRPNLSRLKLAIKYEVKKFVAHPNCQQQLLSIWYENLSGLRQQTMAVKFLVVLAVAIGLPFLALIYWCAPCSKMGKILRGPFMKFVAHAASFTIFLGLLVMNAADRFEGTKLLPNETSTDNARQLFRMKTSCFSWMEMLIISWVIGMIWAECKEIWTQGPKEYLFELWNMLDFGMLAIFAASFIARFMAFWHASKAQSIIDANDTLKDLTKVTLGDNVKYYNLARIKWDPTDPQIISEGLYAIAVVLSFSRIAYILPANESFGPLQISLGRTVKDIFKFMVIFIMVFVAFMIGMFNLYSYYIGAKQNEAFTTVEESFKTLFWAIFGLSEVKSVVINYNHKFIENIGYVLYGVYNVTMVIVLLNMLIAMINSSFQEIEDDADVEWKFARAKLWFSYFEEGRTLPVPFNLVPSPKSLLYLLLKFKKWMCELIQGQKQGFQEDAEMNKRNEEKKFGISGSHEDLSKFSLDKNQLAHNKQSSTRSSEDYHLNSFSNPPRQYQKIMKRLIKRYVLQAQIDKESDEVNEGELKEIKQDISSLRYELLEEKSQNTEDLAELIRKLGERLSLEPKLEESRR

For `Cc1ccc(Nc2nc3ccccc3[nH]2)nc1`, the result in test [1], in test [2], in test [3], in [4], in test [5] and in test [6] was inactive. Also, the result in test [7], in test [8], in test [9], in [10], in test [11] and in test [12] was inactive. Moreover, the outcome in [13], in test [14], in test [15], in test [16] and in [17] was inactive.

With `COc1ccc(CN(C2CCCCC2C)S(=O)(=O)c2ccc(S(=O)(=O)N(C)C)cc2)cc1OC` (stereo unspecified), the result in [1], in test [2], in [3], in test [5], in test [6] and in [7] was inactive. Besides, the result in test [8], in test [9], in test [10], in test [11], in [12] and in test [13] was inactive. Besides, the result in test [14], in test [16] and in test [17] was inactive. In addition, the results for the potentiation in test [4] and in test [15] were 12% (active) and 5.84% (active), respectively.

On to `Cc1ccc(S(=O)(=O)N2CCC(C(=O)OCC(=O)N(C)CC(=O)Nc3ccc(F)cc3)CC2)cc1C`, for which the result in test [1], in [2], in [3], in test [4], in test [5] and in [6] was inactive. Besides, the outcome in test [7], in test [8], in test [9], in test [10], in test [11] and in test [12] was inactive. Also, the result in test [13], in test [14], in test [15], in test [16] and in test [17] was inactive.

The inhibition is the change of the read-out against control, counted positive when it falls. Regarding `O=C(N/N=C/c1cc2c(cc1Br)OCO2)c1cc2ccccc2o1`, the outcome in test [1], in [2], in test [3], in test [4], in test [6] and in test [7] was inactive. The result in test [8], in test [9], in test [10], in test [11], in test [12] and in test [13] was inactive. In addition, the result in [14], in test [15], in test [16] and in test [17] was inactive. In addition, the inhibition in [5] was 93% (active).

As to `Cc1cc(Br)cc(C)c1OCCCCN(C)C`, the result in test [1], in test [2], in test [4], in [5], in test [6] and in [7] was inactive. Also, the outcome in test [8], in [9], in test [10], in test [11], in test [12] and in test [13] was inactive. The outcome in test [14], in test [16] and in test [17] was inactive. For the same molecule, the potentiation is 23% (active) in [3] and 23.5% (active) in test [15].

As for `CC1CCN(CC(O)COCCC23CC4CC(CC(C4)C2)C3)CC1` (stereo unspecified), the outcome in test [1], in test [2], in test [3], in test [4], in [5] and in test [6] was inactive. Moreover, the result in [7], in test [8], in test [9], in test [10], in test [11] and in test [12] was inactive. Moreover, the result in [13], in test [14], in test [15], in [16] and in test [17] was inactive.

As to `COc1ccc(N(C(=O)c2snc(C(N)=O)c2N)C(C(=O)NC2CCCCC2)c2ccc(C)o2)c(OC)c1` (stereo unspecified), the outcome in test [1], in test [2], in [3], in test [4], in test [5] and in test [6] was inactive. Besides, the result in test [7], in [8], in test [9], in test [10], in [11] and in test [12] was inactive. Moreover, the outcome in [13], in test [14], in [15], in test [16] and in [17] was inactive.

With `COC(=O)C(CC(=O)Nc1cc(C)ccc1C)Nc1ccccc1OC` (stereo unspecified), the result in test [1], in [2], in test [3], in test [4], in test [5] and in [6] was inactive. Also, the result in test [7], in [8], in test [9], in test [10], in test [12] and in test [13] was inactive. For the same molecule, the outcome in [14], in test [15], in [16] and in test [17] was inactive. In addition, the activation in [11] is 40.5% (active).
